Values joined by “and” are separate entries in the source; they are usually repeats but may differ in a detail not shown here. Equal values may be shown once. Active and inactive are the calls of the source. How the source made its calls: active means hit-call score of the fitted dose curve at least 0.9, where 1 is the maximum; inactive means score below 0.9.

In PubChem BioAssay (EPA / NIEHS) one finds outcome and AC50 data, which are given here for 40 compounds.

This assay in a line: APR_HepG2_MitoMass_1hr: Apredica 1-hour HepG2 Assay for Mitochondrial Mass (AID 2282674). The following applies: high-content imaging, actives raise or lower the signal. As for the experimental part:
APR_HepG2_1hr is a cell-based, multiplexed-readout assay that uses HepG2, a human liver cell line, with measurements taken at 1 hour after chemical dosing in a 384-well plate.APR_HepG2_MitoMass_1hr is one of 10 assay component(s) measured or calculated from the APR_HepG2_1hr assay. It is designed to make measurements of cell phenotype, a form of morphology reporter, as detected with fluorescence intensity signals by HCS Fluorescent Imaging technology.Data from the assay component APR_HepG2_MitoMass_1hr was analyzed into 1 assay endpoint. This assay endpoint, APR_HepG2_MitoMass_1hr, was analyzed with bidirectional fitting relative to DMSO as the negative control and baseline of activity. Using a type of morphology reporter, gain or loss-of-signal activity can be used to understand changes in the signaling. Furthermore, this assay endpoint can be referred to as a primary readout, because this assay has produced multiple assay endpoints where this one serves a signaling function. To generalize the intended target to other relatable targets, this assay endpoint is annotated to the cell morphology intended target family, where the subfamily is organelle conformation.
Cells were treated with dimethyl sulfoxide (DMSO) as a solvent control at a final concentration of 0.5% v/v or with compounds in DMSO with a resulting final DMSO concentration of 0.5% v/v. Compound treatment was done at concentrations of 0.39, 0.78, 1.56, 3.12, 6.24, 12.5, 25, 50, 100, and 200 uM in duplicate on each plate. Cells were treated with compounds for 1, 24, or 72 hr. Carbonyl […] m-chloro-phenylhydrazone (CCCP) and taxol were used as positive controls for mitochondrial function and cytoskeletal stability, respectively; DMSO served as the negative control for this experiment. Cells were fixed by the direct addition of 50 uL formaldehyde in Hank's Balanced Salt Solution (HBSS) to a final concentration of 3.7%. After incubation in the fixation medium for 30 min at room temperature (293-298 K), cells were rinsed twice with HBSS and treated with cell permeabilization buffer (16 uL of 0.5% Triton X-100) for 10 min at room temperature (293-298 K) before labeling. For mitochondrial membrane potential and mitochondrial measurements, pre-fixed cells were incubated with 50 uL of MitoTracker Red CMXRos (Invitrogen) at a concentration of 250 nM for 30 min before fixation. In the remaining cases, post-fixed cells were labeled by incubation with a multiplexed mixture of primary antibodies in HBSS for 60 min at room temperature (293-298 K) to detect immunoreactivity of c-Jun (1:500), phospho-histone H3 (1:100), phospho-histone H2A.x (1:200), p53 (1:400), alpha-tubulin (1:200) and Hoechst 33342 (2 ug/mL). Cells were labeled for multiplexed imaging on two separate plates: a) Hoechst 33342, MitoTracker Red, phospho-histone H3, and alpha-tubulin, and b) Hoechst 33342, phospho-histone H2A.x, and c-Jun. A final rinse with HBSS (50 uL) was performed before analysis. The primary and secondary antibodies for the proteins were phospho-histone H3 (rabbit anti-phospho-histone H3 and FITC-donkey anti-rabbit IgG), phospho-histone H2A.x (mouse anti-phospho-histone H2A.x and FITC-donkey anti-mouse IgG), c-Jun (rabbit anti-phospho-c-Jun and Cy3-donkey anti-rabbit IgG), p53 (sheep anti-p53 and Cy5-donkey anti-sheep IgG), alpha-tubulin (mouse anti-alpha-tubulin and Cy5-donkey anti-mouse IgG). These antibodies are available as the CellCiphr HepG2 assay kit (Millipore).Digital images of each well were captured using a Cellomics ArrayScan VTI (Thermo Scientific Cellomics) (0.8 NA objective, 0.63x optical coupler, and XF-93 filter set) at 20x magnification. The images were acquired using the autofocus feature of the ArrayScan instrument, which entails the following steps. First, the camera focuses on channel 1 (Hoechst 33342), where nuclei are identified. Second, a Z offset of 1 um is used for capturing mitochondria (MitoTracker Red). Third, a Z offset of -2 um is used for capturing the cytoskeleton (tubulin). […]
With `COc1nc(C)nc(NC(=O)NS(=O)(=O)c2ccccc2CCC(F)(F)F)n1`, the result was inactive.

As to `CCCCNC(=O)n1c(NC(=O)OC)nc2ccccc21`, the outcome was inactive.

Regarding `CCc1nn(C)c(C(=O)NCc2ccc(C(C)(C)C)cc2)c1Cl`, the result was inactive.

In the case of `CNC(=O)ON=CC(C)(C)SC`, the compound was classed as inactive.

In the case of `CCCN(CCC)c1c([N+](=O)[O-])cc(S(N)(=O)=O)cc1[N+](=O)[O-]`, the outcome was inactive.

Consider `C#CCOS(=O)OC1CCCCC1Oc1ccc(C(C)(C)C)cc1` (stereo not given), for which the compound was classed as inactive.

As to `COC(=O)N(OC)c1ccccc1COc1ccn(-c2ccc(Cl)cc2)n1`, the outcome was inactive.

For `CC(C)Oc1cc(-n2nc(C(C)(C)C)oc2=O)c(Cl)cc1Cl`, the compound was called inactive.

Take `C=CC1(C)OC(=O)N(c2cc(Cl)cc(Cl)c2)C1=O` (stereo not given): the outcome was inactive.

For orientation: AC50 means the midpoint of the concentration-response curve, whichever way the signal moves. As for `CCCCNC(=O)OCC#CI`, the concentration at half-maximal activity (AC50) was 47.8 µM (active) and 60.6 µM (active).

Regarding `Cc1ccc(-c2c(Cl)nc(C#N)n2S(=O)(=O)N(C)C)cc1`, the compound was classed as inactive.

As for `CC1=C(C(=O)Nc2ccccc2)SCCO1`, the compound was called inactive.

On to `CCCCOC(=O)c1ccccc1C(=O)OCCCC`, for which the result was inactive.

With `O=C(Nc1ccccc1)Nc1ccnc(Cl)c1`, the compound was called inactive.

Regarding `O=C(O)COc1nc(Cl)c(Cl)cc1Cl`, the compound was called inactive.

Take `CNC(=S)S`: the result was inactive.

In the case of `COC(=O)C(C)Oc1ccc(Oc2ccc(Cl)cc2Cl)cc1` (stereo not given), the compound was classed as inactive.

Consider `CCNc1nc(Cl)nc(NC(C)C)n1`, for which the call was inactive.

Turning to `CCON=C(CC)C1=C(O)CC(c2c(C)cc(C)cc2C)CC1=O` (stereo not given), the outcome was inactive.

Take `OC(c1ccc(Cl)cc1)(c1cncnc1)c1ccccc1Cl` (stereo not given): the call was inactive.

Consider `C=CCC1=C(C)[C@@H](OC(=O)[C@@H]2[C@@H](C=C(C)C)C2(C)C)CC1=O`, for which the compound was called inactive.

With `CCOC(=O)C(Cl)Cc1cc(-n2nc(C)n(C(F)F)c2=O)c(F)cc1Cl` (stereo not given), the outcome was inactive.

For the compound `COC(=O)C=C(C)OP(=O)(OC)OC`, the outcome was inactive.

As to `Fc1ccc(Oc2ccnc3cc(Cl)cc(Cl)c23)cc1`, the result was inactive.

In the case of `CCOc1cc(Oc2ccc(C(F)(F)F)cc2Cl)ccc1[N+](=O)[O-]`, the compound was classed as inactive.

For `Oc1ccccc1-c1ccccc1`, the compound was classed as inactive.

On to `COc1ccc(C(c2ccc(OC)cc2)C(Cl)(Cl)Cl)cc1`, for which the outcome was inactive.

With `CO/C=C(/C(=O)OC)c1ccccc1Oc1cc(Oc2ccccc2C#N)ncn1`, the compound was called inactive.

Regarding `CC(Oc1ccc(Cl)cc1Cl)C(=O)O` (stereo not given), the compound was called inactive.

As for `Cc1c(F)c(F)c(COC(=O)C2C(/C=C(\Cl)C(F)(F)F)C2(C)C)c(F)c1F` (stereo not given), the result was inactive.

Regarding `CC1COC(Cn2cncn2)(c2ccc(Oc3ccc(Cl)cc3)cc2Cl)O1` (stereo not given), the call was inactive.

With `N#CC(CCc1ccc(Cl)cc1)(Cn1cncn1)c1ccccc1` (stereo not given), the compound was classed as inactive.

Take `C=CCC1=C(C)C(OC(=O)C2C(C=C(C)C)C2(C)C)CC1=O` (stereo not given): the compound was called inactive.

For the compound `CON(C)C(=O)Nc1ccc(Cl)c(Cl)c1`, the result was inactive.

For the compound `COc1nc(NC(C)C)nc(NC(C)C)n1`, the call was inactive.

Consider `COc1cnc(OC)n2nc(NS(=O)(=O)c3c(OCC(F)F)cccc3C(F)(F)F)nc12`, for which the outcome was inactive.

Take `COP(N)(=O)SC` (stereo not given): the compound was called inactive.

For the compound `CC(C)C1(C)N=C(c2nc3ccccc3cc2C(=O)O)NC1=O` (stereo not given), the result was inactive.

Turning to `CCOP(=S)(OCC)SCn1c(=O)oc2cc(Cl)ccc21`, the outcome was inactive.

For `COc1nc(C)nc(NC(=O)NS(=O)(=O)c2ccccc2Cl)n1`, the compound was classed as inactive.
